Tests used:
Type in all cases: functional
[1] = molecular target: Solute carrier family 2, facilitated glucose transporter member 1 (Homo sapiens) (UniProt P11166); experiment: ST_JUDE_LEISH: Cytotoxicity at 2uM final concentration against transgenic Leishmania Mexicana promastigotes LmGLUT1 that are glucose transport deficient and complemented with the human glucose transporter GLUT1. Activity is measured by DNA content using SYBR green in vitro
[2] = molecular target: Hexose transporter 1 (Plasmodium falciparum) (UniProt O97467); experiment: ST_JUDE_LEISH: Cytotoxicity at 2uM final concentration against transgenic Leishmania Mexicana promastigotes LmPfHT that are glucose transport deficient and complemented with the Plasmodium falciparum hexose transporter. Activity is measured by DNA content using SYBR green in vitro
[3] = molecular target: Glucose transporter (Leishmania mexicana) (UniProt O61059); experiment: ST_JUDE_LEISH: Cytotoxicity at 2uM final concentration against transgenic Leishmania Mexicana promastigotes LmGT2 that are glucose transport deficient and complemented with the L. Mexicana glucose transporter 2. Activity is measured by DNA content using SYBR green in vitro

Chain of Solute carrier family 2, facilitated glucose transporter member 1 (Homo sapiens) (P11166 whole entry): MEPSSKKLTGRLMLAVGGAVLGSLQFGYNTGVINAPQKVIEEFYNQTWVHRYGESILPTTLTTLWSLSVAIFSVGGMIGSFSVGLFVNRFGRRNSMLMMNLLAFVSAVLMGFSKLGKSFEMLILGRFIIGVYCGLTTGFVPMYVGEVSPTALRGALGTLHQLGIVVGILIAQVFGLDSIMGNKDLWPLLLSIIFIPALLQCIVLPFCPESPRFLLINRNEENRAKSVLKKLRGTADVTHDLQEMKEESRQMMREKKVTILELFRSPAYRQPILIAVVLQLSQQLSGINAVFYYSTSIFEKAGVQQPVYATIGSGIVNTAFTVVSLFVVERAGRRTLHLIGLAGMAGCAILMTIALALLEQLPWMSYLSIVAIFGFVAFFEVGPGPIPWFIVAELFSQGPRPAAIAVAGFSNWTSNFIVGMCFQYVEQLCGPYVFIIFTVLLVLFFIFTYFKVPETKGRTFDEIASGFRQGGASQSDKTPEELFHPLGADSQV

Row | Structure (SMILES) | inhibition [1] | inhibition [2] | inhibition [3]
1 | COc1ccc(CCN(C)CCOc2ccc(NC(=O)c3cccc4c(=O)c5cc(SC)ccc5[nH]c34)cc2)cc1OC | 9.29% | 8.61% | 6.56%
2 | C(=N\Nc1nccc2sc(-c3cccnc3)cc12)/c1cccnc1 | 2.11% | 1.38% | 1.05%
3 | Cc1ccc(NC(=O)c2ccc(-c3cc4cc(Cl)c(Cl)cc4[nH]3)cc2)cc1OCCN1CCCC1 | -0.06% | -0.67% | 0.15%
4 | COc1ccc(CCC(C)N2CC(N)C(c3cn(C)c4cnccc34)C2)cc1 (stereo unspecified) | 9.7% | 9.62% | 7.69%
5 | CC1=C(C(=O)Nc2cc3cn[nH]c3cc2F)C(c2ccc(Cl)c(NS(C)(=O)=O)c2)CC(=O)N1 (stereo unspecified) | -2.07% | -0.1% | -2.27%
6 | Nc1nccc(-c2ccc3c(-c4cccc(F)c4)cnc(N)c3c2)n1 | -0.44% | 3.51% | -0.84%
7 | CN(C)Cc1ccc(-c2cc3c(Nc4ccc(OCc5cccc(F)c5)c(Cl)c4)ncnc3s2)[nH]1 | 2.15% | 2.19% | 2.33%
8 | COc1ccc(NS(=O)(=O)c2cc(NC(=O)Cn3ccccc3=O)ccc2N2CCCCC2)cc1 | 2.57% | 3.46% | -7.28%
9 | O=S(=O)(Nc1ccc(CCN2CCC(N3CCCCC3)CC2)cc1)c1cccc2cccnc12 | 3.76% | 3.39% | 1.88%
10 | CNC(=O)c1nc(-c2ccccc2)[nH]c1NC(C)=O | 2.72% | 3.44% | 2.17%
11 | O=C(c1cccc(-c2ccc(-c3nc4cc(F)ccc4[nH]3)s2)c1)N1CCCCC1CN1CCC(O)C1 (stereo unspecified) | 2.59% | 1.6% | 1.75%
12 | Cc1ccc(NC(=O)NC2CCN(c3ccnc4ccccc34)C2)cc1 (stereo unspecified) | 5.83% | 5.57% | 7.34%

— ChEMBL document CHEMBL3433997, “St. Jude Leishmania screening dataset” (2016)
